Assay [1] relates to Zika virus NS2B-NS3 protease. As to the kind of experiment: Primary screen GU AMC qHTS for Zika virus inhibitors (AID 1347154). Also: nearly all actives have a fitted effect of over 70% in size. Put shortly:
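Unlinked Zika NS2B hydrophilic domain–NS3 protease complex at 25 nM in 10 mM Tris-HCl pH 8.0, 0.01% Tween 20, with an AMC peptide substrate. Fluorescence change (340/450 nm) over 15 min at room temperature, normalized to controls, fitted to 4-parameter Hill.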

The target in assay [2] is Lysine-specific demethylase 5B (Homo sapiens) (UniProt Q9UGL1). The experiment in a line: Optimization screen for KDM5B Histone Demethylases FDH coupled qHTS against the LOPAC library (AID 1347166). Put shortly:
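KDM5BDeltaAP (200nM final) in 50mM HEPES pH 7.5, 0.01% Tween-20 was preincubated with compound for 10 min at room temperature. A substrate mix of 12.5uM H3K4Me3, 25uM a-ketoglutarate, ascorbate, Fe2+, NAD+ and formaldehyde dehydrogenase was then added. NADH fluorescence (340/450 nm) was read initially and after 30 min.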

Assay [3] concerns Zika virus NS2B-NS3 protease (unlinked complex). The experiment in a line: Primary screen GU Rhodamine qHTS for Zika virus inhibitors: Unlinked NS2B-NS3 protease assay (AID 1347159). Also: nearly all actives have a fitted effect of over 60% in size. Also: potency is read from the fitted curve at half-maximal effect. Put shortly:
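Unlinked NS2B/NS3, 25 nM; Rhod110 peptide, 1.5 microM; compounds, up to 114 microM. Reaction run 15 min at RT in 10 mM Tris-HCl pH 8.0, 0.01% Tween 20; kinetic fluorescence change fitted with a 4-parameter Hill model.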

In assay [4] the test system is Zika virus NS2B-NS3 protease (linked construct). As to the kind of experiment: Primary screen NINDS Rhodamine qHTS for Zika virus inhibitors (AID 1347160). Also: nearly all actives have a fitted effect of over 55% in size. Put shortly:
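Single-chain NS2B-NS3 protease, 25 nM, pH 8.0; compounds preincubated 15 min. Activity: Rhodamine110 release from 1.5 microM substrate over 15 min, room temperature, data fitted to 4-parameter Hill.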

Assay [5] can be described thus: Confirmatory screen GU Rhodamine qHTS for Zika virus inhibitors qHTS (AID 1347157). Also: potency is read from the fitted curve at half-maximal effect; nearly all actives have a fitted effect of over 70% in size. As to conditions: purified enzyme assay, Rhodamine110 substrate fluorescence, 15 min. Put shortly: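 Compounds, tested up to 114 microM, were incubated for 15 minutes with 25 nM unlinked NS2B-NS3 protease at pH 8.0. Cleavage of 1.5 microM Rhodamine110 substrate was then followed by fluorescence for 15 minutes.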

Assay [6] can be described thus: Confirmatory screen NINDS Rhodamine qHTS for Zika virus inhibitors (AID 1347161). Also: potency is read from the fitted curve at half-maximal effect; nearly all actives have a fitted effect of over 60% in size. As to conditions: purified enzyme assay, Rhodamine110 substrate fluorescence, 15 min. Put shortly: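 Purified linked NS2B-NS3 protease (NS2B hydrophilic domain joined to NS3 protease by flexible linker), 25 nM in 10 mM Tris-HCl pH 8.0, 0.01% Tween 20. Compounds titrated, 15 min preincubation at room temperature; 1.5 microM Rhodamine110 substrate, FITC fluorescence change over 15 min.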

Structures are written as SMILES. Results filed as inconclusive are left out. A call without a number means that no potency is given here. Unmarked numbers belong to inactive results. Activity calls are given as the source filed them. Calls follow the shape of the dose curve; as a rule, active = well fitted curve in the direction sought with a large enough effect; inconclusive = small, poorly fitted or top-dose-only effect, or another doubt; inactive = no such curve, though single readings can be large; an effect the other way counts as inactive or inconclusive.

Sequence of Lysine-specific demethylase 5B (Homo sapiens) (Q9UGL1 whole entry, looked up): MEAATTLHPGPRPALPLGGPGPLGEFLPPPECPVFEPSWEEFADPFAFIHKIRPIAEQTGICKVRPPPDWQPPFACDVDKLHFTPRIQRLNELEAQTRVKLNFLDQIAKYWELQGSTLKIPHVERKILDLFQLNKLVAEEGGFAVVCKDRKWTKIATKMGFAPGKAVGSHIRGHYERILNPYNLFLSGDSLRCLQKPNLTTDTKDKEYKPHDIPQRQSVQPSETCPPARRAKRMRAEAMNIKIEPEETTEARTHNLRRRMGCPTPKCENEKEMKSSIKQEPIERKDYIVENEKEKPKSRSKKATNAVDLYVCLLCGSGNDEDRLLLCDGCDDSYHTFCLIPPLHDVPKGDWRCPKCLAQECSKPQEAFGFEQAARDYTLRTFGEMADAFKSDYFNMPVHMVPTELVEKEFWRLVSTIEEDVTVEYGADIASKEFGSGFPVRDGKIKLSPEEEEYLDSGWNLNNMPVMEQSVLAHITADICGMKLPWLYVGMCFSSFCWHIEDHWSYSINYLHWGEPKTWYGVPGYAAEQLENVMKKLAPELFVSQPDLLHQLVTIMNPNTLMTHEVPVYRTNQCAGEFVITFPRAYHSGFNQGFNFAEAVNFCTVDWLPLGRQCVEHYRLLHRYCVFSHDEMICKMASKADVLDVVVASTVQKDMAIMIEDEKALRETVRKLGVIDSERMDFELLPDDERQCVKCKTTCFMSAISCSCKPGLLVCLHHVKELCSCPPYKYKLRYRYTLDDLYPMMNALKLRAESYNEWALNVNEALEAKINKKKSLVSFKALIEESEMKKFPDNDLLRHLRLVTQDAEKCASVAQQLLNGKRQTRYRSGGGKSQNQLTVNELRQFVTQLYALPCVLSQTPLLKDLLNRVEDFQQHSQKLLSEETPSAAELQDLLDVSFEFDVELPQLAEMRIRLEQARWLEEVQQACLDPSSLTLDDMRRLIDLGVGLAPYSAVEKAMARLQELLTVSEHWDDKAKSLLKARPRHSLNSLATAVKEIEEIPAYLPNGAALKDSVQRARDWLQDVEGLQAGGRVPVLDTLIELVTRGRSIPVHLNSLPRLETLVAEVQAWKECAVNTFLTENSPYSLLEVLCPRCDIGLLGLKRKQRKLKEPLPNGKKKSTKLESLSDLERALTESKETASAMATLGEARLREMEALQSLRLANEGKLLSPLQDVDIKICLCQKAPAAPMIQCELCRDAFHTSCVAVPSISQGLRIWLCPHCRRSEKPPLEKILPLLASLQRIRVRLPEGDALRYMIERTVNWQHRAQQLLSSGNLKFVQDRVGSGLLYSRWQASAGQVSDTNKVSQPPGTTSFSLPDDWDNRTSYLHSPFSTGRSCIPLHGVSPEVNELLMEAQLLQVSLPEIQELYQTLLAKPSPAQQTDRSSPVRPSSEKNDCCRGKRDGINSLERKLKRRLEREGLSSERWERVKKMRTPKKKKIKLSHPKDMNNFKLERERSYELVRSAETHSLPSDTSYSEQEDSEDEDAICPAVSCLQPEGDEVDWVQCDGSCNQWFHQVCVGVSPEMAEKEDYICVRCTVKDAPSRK

`CC(=O)OCC(=O)[C@@]1(O)CC[C@H]2[C@@H]3CCC4=CC(=O)CC[C@]4(C)[C@H]3C(=O)C[C@@]21C`: the Potency result in assay [1] was “inactive”. The result in assay [2] was inactive.

Consider `CCCCCCCCCCCCCCCC(=O)NCCO`, for which the Potency entry in assay [1] is “inactive”. In addition, the molecule was classed as inactive in assay [2].

Consider `CCOC(CN1CCN(CC(C)C(=O)c2ccccc2)CC1)c1ccccc1` (centres undefined), for which the Potency result in assay [1], in assay [3] and in assay [4] was “inactive” throughout. `CCOc1ccc2ccccc2c1C(=O)N[C@@H]1C(=O)N2[C@@H]1SC(C)(C)[C@@H]2C(=O)O`: the Potency result in assay [1], in assay [3] and in assay [4] was “inactive” throughout. Consider `CCN(CC)CCNC(=O)c1cc(Cl)c(N)cc1OC`, for which the Potency result in assay [1], in assay [3] and in assay [4] was “inactive” in each case. Also, the molecule was called inactive in assay [2].

On to `NC1CCN(c2cccc(Cl)n2)CC1`, for which, in assay [1], the Potency entry is “inactive”. In addition, in assay [2], the molecule was called inactive. In the case of `NC(N)=NCCC[C@H](N)C(=O)O`, the Potency result in assay [1] was “inactive”. In assay [2], the outcome was inactive. With `CSc1ccc2c(c1)C(N1CCN(C)CC1)Cc1ccccc1S2` (centres undefined), the Potency entry in assay [1] was “inactive”. In addition, in assay [2], the call was inactive.

As for `Nc1cc(=O)[nH]c(N)n1`, the Potency entry in assay [1] is “inactive”. In addition, in assay [2], the call was inactive.

On to `COc1ccc2c(c1)C(=O)N(CCc1ccc(S(=O)(=O)NC(=O)NC3CCCCC3)cc1)C(=O)C2(C)C`, for which the Potency is 27.8 µM (active) in assay [5] and 31.2 µM (active) in assay [6]. In addition, in assay [3], the Potency entry is “inactive”. In the case of `CCCCc1ncc(/C=C(\Cc2cccs2)C(=O)O)n1Cc1ccc(C(=O)O)cc1`, the Potency entry in assay [3] and in assay [4] was “inactive” in each case. As for `OCCN1CCN(CCCN2c3ccccc3Sc3ccc(Cl)cc32)CC1`, the Potency result in assay [1] was “inactive”. For the same molecule, the result in assay [2] was inactive.

In the case of `C[C@@H]1CN(c2c(F)c(F)c3c(=O)c(C(=O)O)cn(C4CC4)c3c2F)C[C@H](C)N1`, in assay [3], the activity change, negative = inhibition was -12.9% [at 19.1 µM]. Moreover, the outcome in assay [4] is “inactive [at 10.7 µM]”. Take `CC1=C(CC(=O)O)c2cc(F)ccc2/C1=C\c1ccc(S(C)(=O)=O)cc1`: the Potency entry in assay [1] was “inactive”. Also, the molecule was classed as inactive in assay [2]. On to `CN(C)CC[C@@H](c1ccc(Cl)cc1)c1ccccn1`, for which the Potency result in assay [1] was “inactive”. For the same molecule, the molecule was called inactive in assay [2]. With `CCN(CC)C(C)CN1c2ccccc2Sc2ccccc21` (centres undefined), the Potency result in assay [1] is “inactive”. The molecule was called inactive in assay [2]. For `CNCCC(Oc1ccc(C(F)(F)F)cc1)c1ccccc1` (centres undefined), in assay [2], the call was inactive. `CC[C@H]1CN2CCc3cc(OC)c(OC)cc3[C@@H]2C[C@@H]1C[C@H]1NCCc2cc(OC)c(OC)cc21`: in assay [2], the outcome was inactive. For `CN(C)CCOC(C)(c1ccccc1)c1ccccn1` (centres undefined), in assay [1], the Potency entry is “inactive”. In assay [2], the molecule was called inactive. On to `CC1=C(/C=C/C(C)=C/C=C/C(C)=C/C(=O)O)C(C)(C)CCC1`, for which the Potency result in assay [1] is “inactive”. Besides, the call in assay [2] was inactive. With `C[C@]12CC[C@@H]3c4ccc(O)cc4CC[C@H]3[C@@H]1CC[C@@H]2OC(=O)CCC1CCCC1`, the Potency in assay [3] is 20 µM (active). Turning to `Cc1cc(N)c2ccccc2[n+]1CCCCCCCCCC[n+]1c(C)cc(N)c2ccccc21`, the Potency entry in assay [3] and in assay [4] was “inactive” in each case. Take `CC(C)(C)[C@]1(O)CCN2C[C@H]3c4ccccc4CCc4cccc(c43)[C@@H]2C1`: the Potency result in assay [1] is “inactive”. Besides, the molecule was classed as inactive in assay [2]. Take `CN1CCN(C2Cc3ccccc3Sc3ccc(Cl)cc32)CC1` (centres undefined): in assay [2], the molecule was classed as inactive. As for `CN(C)CCCN1c2ccccc2CCc2ccccc21`, the Potency result in assay [1] was “inactive”. In addition, the molecule was called inactive in assay [2]. For `COc1ccc2[nH]c(S(=O)Cc3ncc(C)c(OC)c3C)nc2n1` (centres undefined), the Potency result in assay [3] and in assay [4] was “inactive” throughout. Regarding `CCOC(=O)[C@H](CCc1ccccc1)N[C@@H](C)C(=O)N1C(=O)N(C)C[C@H]1C(=O)O`, in assay [4], the Potency entry is “inactive”. `O=C1N=C(O)CN1/N=C/c1ccc(-c2ccc([N+](=O)[O-])cc2)o1`: the result in assay [2] was inactive. Turning to `O=C1Nc2ccc(Cl)cc2[C@@](C#CC2CC2)(C(F)(F)F)O1`, the Potency in assay [3] was 44.7 µM (active). The Potency result in assay [4] is “inactive”. Regarding `CCN(CC)CCOC(=O)C1(C2CCCCC2)CCCCC1`, the Potency entry in assay [1] is “inactive”. The molecule was classed as inactive in assay [2].

`Nc1nc2c(ncn2CCC(CO)CO)c(=O)[nH]1`: the Potency result in assay [3] and in assay [4] was “inactive” throughout. In the case of `CCN(CC)CCCC(C)Nc1c2ccc(Cl)cc2nc2ccc(OC)cc12` (centres undefined), the Potency result in assay [3] and in assay [4] was “inactive” each time.

`CC(C)(C(=O)O)c1ccc(C(O)CCCN2CCC(C(O)(c3ccccc3)c3ccccc3)CC2)cc1` (centres undefined): the Potency entry in assay [3] and in assay [4] was “inactive” each time. Moreover, the molecule was classed as inactive in assay [2]. In the case of `C#CCN(C)Cc1ccccc1`, in assay [1], the Potency result is “inactive”. Besides, in assay [2], the molecule was called inactive. As for `CC(C)(C)c1onc(OCP(=O)(O)O)c1CC(N)C(=O)O` (centres undefined), the result in assay [2] was inactive. In the case of `C[C@](N)(Cc1ccc(O)cc1)C(=O)O`, the outcome in assay [2] was inactive. As for `N=c1c[n+](N2CCOCC2)[n-]o1`, in assay [2], the result was inactive. In the case of `c1ccc(CN(CC2=NCCN2)c2ccccc2)cc1`, the Potency result in assay [3] and in assay [4] was “inactive” in each case. As to `C[C@@H]1C[C@H]2[C@@H]3C[C@H](F)C4=CC(=O)C=C[C@]4(C)[C@@]3(F)[C@@H](O)C[C@]2(C)[C@@]1(O)C(=O)CO`, the Potency entry in assay [3] and in assay [4] was “inactive” throughout.

Regarding `CSc1ccc2c(c1)N(CCC1CCCCN1C)c1ccccc1S2` (centres undefined), the Potency result in assay [1] is “inactive”. In addition, in assay [2], the call was inactive.

`CN1CCC[C@@H]1Cc1c[nH]c2ccc(CCS(=O)(=O)c3ccccc3)cc12`: the Potency result in assay [3] and in assay [4] was “inactive” in each case.

The values above are taken from PubChem BioAssay (NCATS).
